# Assay results reported in PubChem BioAssay (NCATS).
# Records with an inconclusive call do not appear. Activity calls are given as the source filed them. Calls follow the shape of the dose curve; as a rule, active = well fitted inhibition curve with a large enough effect; inconclusive = small, poorly fitted or top-dose-only effect, or effect the other way; inactive = flat fitted curve, though single readings scatter.
# Experiment: qHTS for Inhibitors of Plasmodium falciparum (CP250) proliferation (AID 504320)
# Details: P. falciparum CP250 in erythrocytes, SYBR Green DNA, 72 h; series mostly up to 6.7 µM; activity change, negative = inhibition: at the top concentration
# Text: Plasmodium falciparum is a virulent malarial parasite that kills 1-2 million people worldwide each year. Malaria not only inflicts tremendous suffering and morbidity on the human population, but has dramatically influenced the course of civilization with profound sociological and economic implications (Shah, S. 2010). Transmitted by mosquitoes, the sporozoite form of the parasite enters the blood stream to infect hepatocytes, where they become merozoites that infect red blood cells (erythrocytes). Within erythrocytes, merozoites begin a […] cycle of growth and division, after which the parasite is released to infect new red blood cells. Gametocytes, which form within erythrocytes as well, circulate in the bloodstream and are ingested by the mosquito, thereby completing the life cycle (see CDC website). To profile malarial lines for differential chemical responses and to identify inhibitors of malarial growth, an assay that measures P. falciparum growth and replication within erythrocytes was employed. This assay uses a DNA binding fluorescent dye (SYBR Green) to detect parasite DNA following cell lysis. Because mature erythrocytes lack DNA, only Plasmodium-derived DNA is detected. The P. falciparum line cp250, derived from a malarial isolate from Cambodia, (Mu, J., et al. 2010) was added to the panel of lines, Dd2, HB3, 7G8 and GB4 in this study. Laboratory of Assay Development and Screening Technology [ADST] and NIH Chemical Genomics Center [NCGC] Boston University, Chemistry Department, Center for Chemical Methodology and Library Development [CMLD-BU] NIH National Institute of Allergy and Infectious Diseases [NIAID]
# ADST Assay Protocol Summary: The 1536-well SYBR Green viability assay was based on the method of Bennett et al (2004) and described previously in 1536-well format (Yuan J., et al. 2009). For screening 3 ul culture medium was dispensed into 1536 well black clear bottom plates (Aurora Biotechnologies) using a Multidrop Combi (Thermo Fisher Scientific Inc.), 23 nL compounds in DMSO were added by a pin transfer (Cleveland, P.H. and Koutz, P.J, 2005) using a pin tool-based delivery system (Kalypsys), and 5 ul of erythrocytes infected with P. falciparum one of five lines (cp250, Dd2, HB3, 7G8 or GB4, 0.3% parasitemia, 2.5% hematocrit final concentration) were added. The plates were incubated at 37C in a humidified incubator in 5% CO2 for 72 h, and 2 ul lysis buffer (20 mM Tris HCl, 10 mM EDTA, 0.16% saponin, 1.6% triton X, 10X SYBR Green I (supplied as 10,000X final concentration by Invitrogen) was added to each well. The plates were mixed for 25 sec with gentle shaking and incubated overnight at room temperature in the dark. The following morning, fluorescence intensity at 485(14) nm excitation and 535(25) nm emission wavelengths was measured on an EnVision (Perkin Elmer) plate reader. Plate reads were normalized relative to the control inhibitor (0.29 uM artemisinin) and vehicle (DMSO) wells present on each plate and then corrected by an algorithm using vehicle-only control plates at the beginning and end of the compound plate stack. References Shah, S. (2010). The Fever: how malaria has ruled humankind for 500,000 years. New York, Sarah Crichton Books. CDC web site, http://www.cdc.gov/malaria/about/biology/index.html Mu, J., Myers, R.A., Jiang, H., Liu, S., Ricklefs, S., Waisberg, M., Chotivanich, K., Wilairatana, P., Krudsood, S., White, N.J., et Plasmodium falciparum genome-wide scans for positive selection, recombination hot spots and resistance to antimalarial drugs Nature Genetics 2010, 42, pp 268-271 Bennett TN, Paguio, M., Gligorijevic, B., Seudieu, C., Kosar, A. D., Davidson, E., and Roepe, P. D. Novel, rapid, and inexpensive cell-based quantification of antimalarial drug efficacy Antimicrobial Agents Chemother. 2004, 48(5): pp 1807-10 Yuan J, Johnson RL, Huang RL, Wichterman J, Jiang HY, Hayton K, Fidock DA, Wellems TE, Inglese J, Austin CP, Su XZ. […]
# Potency is read from the fitted curve at half-maximal effect.
Compound,"activity change, negative = inhibition",Potency
COC(=O)C1=C(C)N(Cc2ccccc2)C(=NCc2ccc3c(c2)OCO3)NC1CCc1ccccc1 (stereo not given),-9.76% (inactive),–
COC1=C[C@H](C(=O)NCc2ccccn2)[C@@]2(C)Cc3ccccc3[C@@H]2CC1=O,6.85% (inactive),–
CC1(OC(=O)CCc2ccccc2)C(=O)C=C2C=C(c3ccc(C#N)cc3)N(C(CO)CO)C=C2C1=O (stereo not given),–,inactive
COc1cccc([C@@H]2Oc3ccc(OC)cc3C(=O)[C@@H]2O)c1,-3.85% (inactive),–
C=CC1=C2C=C(C3CC3)N(Cc3ccccc3)C=C2C(=O)C(C)(OC(=O)c2ccco2)C1=O (stereo not given),–,inactive
C=CCOC(=O)NC(c1ccc(F)c(F)c1)C(C(=O)CCl)C(=O)OC (stereo not given),4.62% (inactive),–
COc1ccc(-c2nc3c(c4c2C[C@H](c2ccccc2)OC4)CN(C(=O)Nc2cccc(C#N)c2)CC3)c(C)c1,–,inactive
COC(=O)[C@@]1(C=C2c3ccc(F)cc3[C@@H](OC)[C@@H]2C)[C@@H]2OCCC[C@@H]21,3.63% (inactive),–
COC(=O)C12CC3(CCC4C5C(C(OCc6ccccc6)C41)C52)OCCO3 (stereo not given),3.59% (inactive),–
CCN1C(=S)NC(c2ccccc2)C(C(=O)OC)=C1C (stereo not given),4.51% (inactive),–
C[C@H]1Cc2c(COc3ccccc3)nc3c(c2CO1)CN(C(=O)C1CCCCC1)CC3,–,inactive
COC(=O)C1=C(C(=O)OC)[C@@H]2N(CC=C(C)C)c3ccccc3[C@@]23CCC(=O)N(CCc2ccccn2)C3=N1,6.56% (inactive),–
CCN1C(=NCc2cccc(C(F)(F)F)c2)NC(c2cccc(C(F)(F)F)c2)C(C(=O)OC)=C1C (stereo not given),–,757 nM (active)
C=CCN1C(=O)[C@]2(OCCC=C[C@H]2C)c2c(Br)cccc21,1.76% (inactive),–
CC(=O)[C@H]1[C@H](CCc2ccccc2)NC(=O)N(Cc2ccccc2)[C@@H]1C,–,inactive
C=CCN1c2ccccc2[C@]23C[C@@H](C(=O)OC)N(C(=O)Nc4ccc(C(F)(F)F)cc4)C2=NC(C(=O)OC)=C(C(=O)OC)[C@H]13,7% (inactive),–
COc1ccc2c(c1)CO[C@H]([C@H](O)CBr)[C@H]2C=Cc1ccccc1,1.09% (inactive),–
COC(=O)C1=C(C)N(Cc2ccccc2)C(=S)NC1CCc1ccccc1 (stereo not given),-1.72% (inactive),–
CCN1C(=NCc2ccccc2)NC(c2cccc(C(F)(F)F)c2)C(C(=O)OC)=C1C (stereo not given),-20.7% (inactive),–
CCCCC1=CC2=C(c3ccco3)C(=O)C(C)(OC(=O)c3ccc(OC)cc3)C(=O)C2=CN1Cc1ccc(OC)cc1 (stereo not given),–,inactive

Compound,"activity change, negative = inhibition",Potency
C#CCNC(=O)[C@H]1C=C(OC)C(=O)C[C@H]2c3ccccc3C[C@]12C,2.44% (inactive),–
C=CC[C@@H]1C=C[C@H](ON=C2c3cc(OC)ccc3O[C@H](c3cccc(OC)c3)[C@@H]2O)[C@H](CO)O1,3.26% (inactive),–
COC(=O)N[C@@H](c1ccc(Br)cc1)C(C(=O)OC)C(=O)OC,-2.42% (inactive),–
CCCCCCCc1cc2ccccc2c2c(C(C)=O)c(-c3ccccc3)c(C(=O)OC)n12,5.01% (inactive),–
COC[C@@H](O)[C@H]1OCc2cc(OC)ccc2[C@H]1C=Cc1ccccc1,-1.72% (inactive),–
Brc1ccc2c(c1)c1cc(Br)ccc1n2CC1CO1 (stereo not given),-1.99% (inactive),–
CC1=CC[C@@H](COc2ccccc2)O[C@@]2(C1)C(=O)Nc1cccc(Br)c12,–,inactive
C=CCCN1C(=O)NC(c2ccccc2)C(C(C)=O)=C1C (stereo not given),-4.03% (inactive),–
COC(=O)CCC(=O)OC1(C)C(=O)C=C2C=C(C3CC3)N(Cc3ccco3)C=C2C1=O (stereo not given),–,inactive
CC(C)(C)OC(=O)N1CCC[C@@H]1C(O)(c1ccccc1)c1ccccc1,0.579% (inactive),–
CCc1cc2c(nc1CC)CCN(CCC(C)=NOC[C@@H](O)[C@H]1O[C@@H]3OC(C)(C)O[C@H]3[C@@H]1O)C2,3.73% (inactive),–
COC(=O)CCC(=O)OC1(C)C(=O)C=C2C=C(C3CC3)N(Cc3ccc(OC)cc3)C=C2C1=O (stereo not given),–,inactive
CC(=O)C1=C(C)N(Cc2ccccc2)C(=O)NC1c1cccc(F)c1 (stereo not given),4.02% (inactive),–
N#CCCCS(=O)(=O)c1nnnn1-c1ccccc1,-0.516% (inactive),–
COc1cccc([C@H]2Oc3ccc(OC)cc3C(=NO[C@H](C)c3cn([C@H](CO)Cc4ccccc4)nn3)[C@H]2O)c1,-0.497% (inactive),–
COCCN1C(=S)NC(c2cccc(F)c2)C(C(=O)OC)=C1C (stereo not given),1.58% (inactive),–
CCCCCCCC1=CC2=CC(=O)C(C)(OC(C)=O)C(=O)C2=CN1CCc1ccccc1 (stereo not given),0.145% (inactive),–
COCCN1C=C2C(=O)C(C)(OC(=O)C3CCCC3)C(=O)C(c3ccccc3)=C2C=C1CCCC(=O)OC (stereo not given),–,inactive
COC(=O)CC=C[C@@H](C)[C@@H](C=NO[C@@H](C)c1cn([C@H](CO)Cc2ccccc2)nn1)NS(=O)(=O)c1ccc(C)cc1,0.0765% (inactive),–
COc1ccc(COC(=O)NN=C2C[C@@H](O)[C@@H](O)[C@@H]3[C@H]4C(=O)N(C5CCCCC5)C(=O)[C@@H]4CC[C@@H]23)cc1,5.04% (inactive),–
